Assay results taken from PubChem BioAssay AID615 (Sanford-Burnham Center for Chemical Genomics, 2007).
Fewer than 10 of roughly 21,000 compounds were called active.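 The calls were made as follows: active = inhibition above 50% at the 20 µM single-dose screen; inactive = the rest.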 The list is a sample of the results.

Molecular target: Alkaline phosphatase, tissue-nonspecific isozyme (Homo sapiens) (UniProt P05186)
Assay: human TNAP enzyme inhibitors, primary screen, biochemical, colorimetric, p-nitrophenol readout (AID 615);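 also: 0% = DMSO only wells and 100% = 1 mM levamisole wells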
Settings: purified TNAP, pNPP hydrolysis, absorbance 405 nm; at 20 µM; hits give high values

Chain of Alkaline phosphatase, tissue-nonspecific isozyme (Homo sapiens) (P05186 whole entry, looked up): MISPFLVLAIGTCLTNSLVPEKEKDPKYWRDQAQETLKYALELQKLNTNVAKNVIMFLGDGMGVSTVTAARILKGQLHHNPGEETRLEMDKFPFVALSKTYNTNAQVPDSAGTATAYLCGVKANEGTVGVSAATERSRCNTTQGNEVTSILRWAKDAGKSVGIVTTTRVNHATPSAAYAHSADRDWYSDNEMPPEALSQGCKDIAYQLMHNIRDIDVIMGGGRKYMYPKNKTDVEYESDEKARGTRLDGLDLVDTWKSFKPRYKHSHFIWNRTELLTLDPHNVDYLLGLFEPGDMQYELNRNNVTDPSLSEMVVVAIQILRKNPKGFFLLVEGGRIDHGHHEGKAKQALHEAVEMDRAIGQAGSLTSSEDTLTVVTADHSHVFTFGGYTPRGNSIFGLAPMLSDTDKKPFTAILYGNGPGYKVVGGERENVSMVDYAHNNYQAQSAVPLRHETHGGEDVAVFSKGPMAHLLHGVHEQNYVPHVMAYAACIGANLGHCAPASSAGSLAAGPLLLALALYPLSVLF

inhibition, inactive:
Cn1c(=O)c2c(nc(Br)n2CCSc2nc3ccccc3o2)n(C)c1=O 0%
COc1ccc(CCNS(=O)(=O)c2ccc(F)cc2)cc1OC 3.6%
Nc1nonc1-c1nc2ccccc2n1Cc1ccc(F)cc1 -0.2%
COCCCn1c2nc3ccccc3nc2c2c(=O)n(Cc3ccc(Cl)cc3)c(C)nc21 7.2%
CN1CCN(C(=O)C2C3C=CC(C3)C2C(=O)O)CC1 (configuration not stated) 3.6%
CCCCC(=O)N1CC2(C)CN(C(=O)CCCC)CC(C)(C1)C2=O -3.1%
O=C(CSc1nnc(-c2cccs2)n1Cc1ccco1)c1ccc2c(c1)OCO2 1.9%
COc1ccc(/C(O)=C2/C(=O)C(=O)N(CCCN(C)C)C2c2ccccc2)cc1OC (configuration not stated) 2.9%
CCCCC(=O)Nc1ccc2c(c1)OCCO2 -5.8%
CC(=O)C1=C(O)C(=O)N(c2ccc(S(N)(=O)=O)cc2)C1c1ccccc1F (configuration not stated) 0.8%
CCOC(=O)c1c(-n2cnnn2)sc(C)c1C 3.1%
Cn1c2c(c(=O)n(C)c1=O)CN(Cc1ccco1)CN2 -1.5%
Cc1ccc(NC(=O)N2CCC(C(=O)NCc3ccc(F)cc3)CC2)cc1 6.4%
Cc1ccccc1C(=O)Nc1cccc(-c2nnc(SCC(=O)O)n2C)c1 1.1%
Cc1ccc2[nH]c3c(c2c1)CN(C(=O)CN1CCN(c2ccccc2)CC1)CC3 2.7%
CC(=O)N(CN1C(=O)C2CC=CCC2C1=O)c1cccc(Cl)c1 (configuration not stated) 7.2%
COc1ccc(C2/C(=C(/O)c3ccccc3)C(=O)C(=O)N2c2ncccn2)cc1OC (configuration not stated) -1.7%
COc1ccc(C(CNC(=O)c2cccnc2SC)N2CCOCC2)cc1 (configuration not stated) -2%
CCCCNc1nc2c(c(=O)[nH]c(=O)n2C)n1CCOc1ccccc1 4.2%
CC(=O)c1cc(-c2ccccc2)[nH]c1N1CCCC1 0.8%
O=C(C1CCCO1)N1CCC(c2nc3ccccc3[nH]2)CC1 (configuration not stated) 5.7%
O=C1Nc2ccccc2C12Nc1ccccc1S2 (configuration not stated) 2%
Cc1ccc(-c2c3c(=O)n(C)c(=O)n(C)c3cn2-c2ccccc2O)cc1 1.8%
Cc1ccccc1-n1c(SCC(=O)NCc2cccs2)nnc1-c1ccncc1 -7.5%
CCc1nnc(NC(=O)c2c(O)c3c([nH]c2=O)CCCC3)s1 6.2%
COc1ccccc1CNC(=O)C1CCN(S(C)(=O)=O)CC1 7.2%
COc1ccc(NC(=O)c2c(C)oc3c2CCCC3)cc1 5.5%
Cc1nc2nc(CSc3nc4ccccc4s3)cc(=O)n2[nH]1 1.3%
CCOC(=O)C1CCCCN1Cc1ccc(OC)c(OC)c1OC (configuration not stated) 6.8%
CS(=O)(=O)N(CC(=O)N1CCN(Cc2ccc3c(c2)OCO3)CC1)c1ccc2c(c1)OCO2 -15%
Cc1cc(C(=O)COC(=O)c2cccs2)c(C)n1-c1c(C)n(C)n(-c2ccccc2)c1=O 4.7%
CCCOP(=O)(c1ccc(N(C)C)cc1)C(O)c1cc(OC)c(OC)c(OC)c1 (configuration not stated) 12.9%
COc1ccc(CCNC(=O)CSc2nnc(-c3cccc(F)c3)o2)cc1OC -1.5%
COc1ccc(CCN(C)CCN2C(=O)c3ccccc3C2=O)cc1OC -0.3%
Cc1ccc(C(=O)NC2CCN(C(=O)N3CCOCC3)CC2)cc1 7%
COc1ccc(N2CCN(C(c3cc4ccc(C)cc4[nH]c3=O)c3nnnn3C3CCCC3)CC2)cc1 (configuration not stated) 14.6%
CCOC(=O)c1c(NC(=O)c2ccc(Br)o2)sc2c1CCCC2 1%
Cc1cc(=O)[nH]c(SCC(N)=O)c1C#N -1.7%
O=C(c1ccc2c(c1)C(=O)N(c1ccc(Cl)cc1)C2=O)N1CCN(c2ccccn2)CC1 5.1%
CCOc1ccc2nc(NC(=O)CSc3nc4c(c(=O)n(C)c(=O)n4C)n3CC)sc2c1 4.9%
CN(C)CCNC(=O)C(C(=O)c1ccccc1)n1ccccc1=O (configuration not stated) 1.2%
CCc1c(C)sc(NC(=O)OC)c1C(=O)N1CCOCC1 4.1%
O=C(O)CN1C(=O)CC(Cc2ccccc2)C1=O (configuration not stated) 4.8%
CCNC(=O)N1CCNC(=O)C1CC(=O)Nc1ccc(C(=O)OCC)cc1 (configuration not stated) 4.4%
CCOC(=O)c1[nH]c2ccccc2c1N=C(C)N(CC)CC -0.8%
Cc1nn(Cc2ccccc2)c(Cl)c1C(=O)OC1CCOC1=O (configuration not stated) 3.6%
CCC1C(C#N)=C(SC)NC2=C1C(=O)CC(C)(C)C2 (configuration not stated) -2.9%
COc1ccc(CC(=O)n2nc(-c3cccnc3)nc2N)cc1 6.9%
Cc1cccc(OCc2nnc(SCC(=O)N3CCN(C(=O)c4ccco4)CC3)n2C)c1C 0.2%
c1csc(CN2CCN(Cc3cccs3)C2c2cccs2)c1 5.5%
CCN1C(=O)/C(=C\N2CCN(c3cccc(Cl)c3)CC2)SC1=S 6.1%
COC(=O)[C@H](CCSC)NC(=O)Nc1ccc(OC)cc1 4.9%
C#CCN1CC(C)/C(=N/O)CC1C (configuration not stated) 2.4%
CC(C)OC(=O)C(C#N)c1nc2ccccc2nc1N1CCN(Cc2ccc3c(c2)OCO3)CC1 (configuration not stated) 0%
O=C(Nc1ncccn1)c1cccs1 3.3%
CCCCCN(C(=O)NC(=O)Nc1ccccc1C)S(C)(=O)=O 0.7%
Cc1ccc(C(=O)Nc2nnc(-c3ccncc3)s2)o1 -1.1%
O=C(c1cccs1)N1CCCC(c2nc(-c3ccc(F)cc3)no2)C1 (configuration not stated) 2.9%
CCCc1cc(=O)oc2c(C)c(O)c(CN3CCCCC3)cc12 0.2%
COc1ccc2c3c(c(=O)oc2c1OCC(=O)C(C)(C)C)CCCC3 3.6%
CCOC(=O)CSc1nnc(CNc2nc(-c3ccccc3)cs2)n1C 5.4%
CCc1cc2c(=O)c(-c3ccon3)c(N)oc2cc1OC 5.4%
Cc1ccnc(SCCn2c(Br)nc3c2c(=O)[nH]c(=O)n3C)n1 3%
O=C(Nc1cnn(Cc2ccc(Cl)cc2)c1)C1CCCC1 9.7%
COc1cc(OC)cc(C(=O)NCCSCc2ccco2)c1 5.2%
CC1(N2CCOCC2)CC2(O)C(=[N+]1[O-])CCc1nonc12 (configuration not stated) 9.3%
CC1CN(C2CCN(C(=O)COc3ccccc3)CC2)CC(C)O1 (configuration not stated) -2.1%
CC(C)c1nnc(NC(=O)C2CCCN2S(=O)(=O)c2ccc(Cl)cc2)s1 (configuration not stated) 3.8%
O=C(CSc1nnc(Cc2ccccc2)n1-c1ccccc1)N1CCOCC1 0.4%
Cc1cccc(NC(=O)CSc2nnc(CCCCCNC(=O)OC(C)(C)C)o2)c1C -8.7%
COC(=O)c1ccc(NC(=O)CSc2nnc(-c3ccncc3)n2C)cc1 1.1%
O=C(O)C1CCCN1S(=O)(=O)c1ccc2c(c1)CCC2 (configuration not stated) 0.7%
